Screens deposited in PubChem BioAssay by National Center for Advancing Translational Sciences (NCATS).
Rows were chosen to be rich in hits. Some 12% of all compounds tested hit in one or more screens of this group.
Sfp inh = Sfp phosphopantetheinyl transferase inhibition; Q9F4F7; Biochemical Sfp PPTase activity, qHTS; Potency, µM, most hits filed as inhibitors; hit rate 3.5% among 310,000;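 also: the enzyme is Sfp with the accession as filed and its product quenches rhodamine fluorescence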
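Buffer: 50 mM Hepes-Na pH 7.6, 10 mM MgCl2, 0.01% Nonidet P-40, 0.01% BSA. Enzyme 15 nM, pre-exposed to compound 15 min; substrates then added and fluorescence change tracked over 30 min.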
VP16 counter = counter-screen for ROR gamma inhibitors: Gal4-VP16 reporter; Drosophila S2 Gal4-VP16 UAS-luciferase, luminescence, 20 h; Potency, µM (series often up to 53.6 µM), most hits filed as inhibitors; hit rate 3.5% among 310,000; AID 2546;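 also: Gal4-VP16 expression switched on by copper sulfate through the metallothionein promoter; nearly all actives have a fitted effect of over 50% in size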
RORgamma inh = inhibitors of mouse ROR gamma transcriptional activity; P51450; Potency, µM (highest dose often 53.6 µM), actives largely listed as inhibitors; Drosophila S2 Gal4-RORgamma UAS-luciferase reporter, 20 h; hit rate 5.4% among 310,000; also: nearly all actives have a fitted effect of over 60% in size
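Read-out: Photinus luciferase luminescence; inhibitors lower reporter signal. Insect Schneider cells with Gal4-ROR gamma fusion under metallothionein promoter, UAS reporter; 700 uM final copper sulfate induction, 20 hr, ambient temperature.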
ALDH1A1 inh = inhibitors of human aldehyde dehydrogenase 1A1. Purified ALDH1A1, NADH fluorescence, propionaldehyde substrate. Potency, µM (highest dose often 75.3 µM), usual class: inhibitors. hit rate 7.3% among 220,000; active = well fitted inhibition curve with a large enough effect, not every such curve was filed as active; inconclusive = small, poorly fitted or top-dose-only effect, or another doubt; inactive = no such curve, though single readings can be large or run the other way
Target sequence (P00352 whole entry, looked up): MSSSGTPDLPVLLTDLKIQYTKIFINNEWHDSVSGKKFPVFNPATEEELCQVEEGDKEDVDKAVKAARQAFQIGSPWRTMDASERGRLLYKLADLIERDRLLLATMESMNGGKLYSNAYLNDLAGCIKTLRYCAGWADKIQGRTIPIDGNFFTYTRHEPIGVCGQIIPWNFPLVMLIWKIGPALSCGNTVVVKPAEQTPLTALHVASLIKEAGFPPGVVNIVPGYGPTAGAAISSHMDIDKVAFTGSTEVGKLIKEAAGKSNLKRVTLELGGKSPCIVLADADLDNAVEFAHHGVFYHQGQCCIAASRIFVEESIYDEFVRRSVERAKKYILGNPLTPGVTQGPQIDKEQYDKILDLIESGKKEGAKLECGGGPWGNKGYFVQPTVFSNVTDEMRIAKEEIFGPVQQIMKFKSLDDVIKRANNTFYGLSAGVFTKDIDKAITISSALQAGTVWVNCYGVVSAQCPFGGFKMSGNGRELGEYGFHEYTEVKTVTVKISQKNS
PLK1 PBD block = PLK1 (human) polo-box domain binding inhibition. Plk1 PBD binding of FITC phosphopeptide, fluorescence polarization. Potency, µM, hits mostly inhibitors. hit rate 2.8% among 360,000. AID 720504; also: series mostly up to about 57 µM; nearly all actives have a fitted effect of over 65% in size
Of the large screens only hits and unclear results are named; the others gave an inactive call; ! = not active in a repeat. Unless noted, calls follow the shape of the dose curve; as a rule, active = well fitted curve in the direction sought with a large enough effect; inconclusive = small, poorly fitted or top-dose-only effect, or another doubt; inactive = no such curve, though single readings can be large; an effect the other way counts as inactive or inconclusive.

CCCCOCCCNC(=O)C[C@@H]1C[C@@]2(C(=O)OC)CCCCC=C2N(Cc2ccccc2)C1=O	none (no result: Sfp inh, VP16 counter, RORgamma inh, ALDH1A1 inh)
NC(=O)C/C=C\CC(N)=O	none (no result: Sfp inh, VP16 counter, RORgamma inh, PLK1 PBD block)
CC(=O)NC(C)(c1ccccc1)c1nc(-c2cccc(C(F)(F)F)c2)cs1 (stereo unspecified)	none (no result: Sfp inh, VP16 counter, RORgamma inh, ALDH1A1 inh)
Cc1cc2ccccc2n1CCNC(=O)c1cccs1	VP16 counter 14µM, RORgamma inh 13µM
Cc1ccc(S(=O)(=O)CCC(=O)Nc2nnc(-c3ccc(F)cc3)o2)cc1	none (no result: Sfp inh, VP16 counter, RORgamma inh, ALDH1A1 inh)
NCCn1oc(=O)[nH]c1=O	none (no result: VP16 counter, RORgamma inh, PLK1 PBD block)
Cc1ccc(S(=O)(=O)n2ccc3c2CCCC3=O)cc1	PLK1 PBD block 27µM (no result: ALDH1A1 inh)
CC(=O)c1sc(Nc2ccccn2)nc1C	VP16 counter inconclusive, RORgamma inh inconclusive, ALDH1A1 inh 20µM
N#C/C(=C/c1ccc(-c2ccc(Br)cc2)o1)C(=O)NC1CCCCC1	ALDH1A1 inh 1.1µM
Cc1ccc(S(=O)(=O)NC(Cc2ccccc2)C(=O)NN)cc1 (stereo unspecified)	none (no result: ALDH1A1 inh)
O=c1c(-c2cc(F)cc(F)c2)nc2cnc(N3CCOCC3)nc2n1CCc1ccccc1	ALDH1A1 inh inconclusive (no result: PLK1 PBD block)
COc1ccc(-c2cc(-c3ccc(C)cc3)n[nH]2)c(O)c1	VP16 counter 20µM, RORgamma inh 2.5µM (no result: ALDH1A1 inh)
Cc1ccccc1NC(=O)CN1C(=O)N/C(=C\c2ccccc2OCc2ccc(C(=O)O)cc2)C1=O	PLK1 PBD block 30µM (no result: ALDH1A1 inh)
COCCNc1nc(-c2ccc(Cl)cc2C)c2sccc2n1	none (no result: Sfp inh, VP16 counter, RORgamma inh, ALDH1A1 inh)
COc1ccc(NC2c3ccccc3C(=O)N2Cc2ccco2)cc1OC (stereo unspecified)	none
Nn1cc(-c2ccccc2)nc1SCC(=O)N1CCN(S(=O)(=O)c2ccccc2)CC1	none (no result: VP16 counter)
O=C(CCNC(=O)c1ccc(Cl)cc1)NCc1ccco1	none (no result: Sfp inh, VP16 counter, RORgamma inh, ALDH1A1 inh)
O=C(O)C(c1ccccc1)N1C(=O)/C(=C\c2ccc(O)c(O)c2)SC1=S (stereo unspecified)	none (no result: ALDH1A1 inh)
Cc1cc(O)c(C=Nc2ccc(Cl)cn2)c(=O)o1	Sfp inh inconclusive, ALDH1A1 inh inconclusive
CCOCCn1c(SC)nc2c1c(=O)[nH]c(=O)n2C	Sfp inh 17.8µM, ALDH1A1 inh 14.1µM, PLK1 PBD block 23.8µM
O=S(=O)(/N=C(\Sc1ccccc1)c1ccccc1)c1ccc(Cl)cc1	Sfp inh 35µM, ALDH1A1 inh inconclusive, PLK1 PBD block 2.4µM
C=CCN(CC=C)Cc1c(C)[nH]c2c(C)c(C)ccc2c1=O	VP16 counter 13µM, RORgamma inh inconclusive
CC1=C(c2ccc(NN=C(C#N)C#N)cc2)NNC(=O)C1	VP16 counter inconclusive, RORgamma inh 22µM (no result: ALDH1A1 inh, PLK1 PBD block)
Cn1c(CSc2nc3ccccc3s2)nc2ccccc21	VP16 counter inconclusive, RORgamma inh 11.2µM, ALDH1A1 inh inconclusive
CC1(Oc2cccnc2Cl)CCN(Cc2ccc(OC(F)(F)F)cc2)C1 (stereo unspecified)	none (no result: Sfp inh, VP16 counter, RORgamma inh, ALDH1A1 inh)
COc1ccc(-c2nc3ccc(C)cn3c2Cc2ccsc2)cc1OC	none (no result: Sfp inh, VP16 counter, RORgamma inh, ALDH1A1 inh)
CCOc1ccc(C(C)NC(=S)NCc2ccc(F)cc2)cc1 (stereo unspecified)	VP16 counter 3.2µM, RORgamma inh 3.5µM (no result: ALDH1A1 inh)
CCOc1cc(CNCC(C)C)cc(Cl)c1OCc1ccccc1	VP16 counter inconclusive, RORgamma inh inconclusive, ALDH1A1 inh inconclusive
CCNc1ncc2nc(-c3cccs3)c(=O)n(Cc3cccc(OC)c3)c2n1	ALDH1A1 inh inconclusive (no result: PLK1 PBD block)
Cc1ccc(C(=O)NCCn2cc(SCC(=O)Nc3cc(C)on3)c3ccccc32)cc1	RORgamma inh inconclusive, ALDH1A1 inh 12.6µM
CCOC(=O)c1ccc(NC(=O)CCc2nc(-c3ccc(C)cc3)no2)cc1	Sfp inh inconclusive, VP16 counter 7.94µM, RORgamma inh inconclusive
CC1=C(C(=O)N2CCOCC2)CC(CC(=O)NCCc2ccccn2)C(=O)N1CCCN1CCCC1=O (stereo unspecified)	none (no result: Sfp inh, VP16 counter, RORgamma inh, ALDH1A1 inh)
CC1(C)S/C(=N/N=C/c2ccco2)NC1=O	VP16 counter 7.94µM, RORgamma inh 12.6µM
Cc1cc2ccccc2nc1SCC(=O)Nc1nc(-c2ccccc2)cs1	ALDH1A1 inh 7.9µM
CCCC(c1cc(C(C)(C)C)c(O)cc1C)c1cc(C(C)(C)C)c(O)cc1C	none (no result: Sfp inh, VP16 counter, RORgamma inh, PLK1 PBD block)
Cc1[nH]nc(-c2ccc(OCc3cnn(-c4ccccc4)c3)cc2O)c1Oc1ccccc1F	VP16 counter 10µM, RORgamma inh 6.3µM
CC(=O)c1cc(F)c(N2CCN(c3ccc([N+](=O)[O-])cc3F)CC2)cc1C	none
Cc1cc(C)c(-c2cc([C@H](C)O/N=C\[C@@H](C)[C@H](OCc3ccccc3)C(C)C)on2)c(C)c1	none (no result: PLK1 PBD block)
Cc1ccccc1NC(=S)Nc1ccc(Br)cc1	VP16 counter 11.2µM, RORgamma inh 11.2µM, ALDH1A1 inh inconclusive
Cc1nnsc1C(=O)NNc1ccc(C(C)(C)C)cc1	ALDH1A1 inh 31.6µM
O=C(CCSc1nnc2ccccn12)Nc1ccc(F)cc1	ALDH1A1 inh inconclusive
CCN(c1ccccc1)S(=O)(=O)c1ccc(Cl)c(NC(=O)CN2CCN(C)CC2)c1	none (no result: Sfp inh, VP16 counter, RORgamma inh, ALDH1A1 inh)
Nc1nccc(Nc2ccc(S(N)(=O)=O)cc2)n1	none (no result: Sfp inh, VP16 counter, RORgamma inh, PLK1 PBD block)
C=CCc1cc(C=O)cc(OCC)c1OCc1ccc(Cl)cc1	VP16 counter inconclusive, RORgamma inh inconclusive
Cc1ccc(CNCc2ccccc2Cl)cc1	none
CSc1ccc(C(O)c2ncc(-c3ccccc3F)[nH]2)cc1 (stereo unspecified)	none (no result: Sfp inh, VP16 counter, RORgamma inh, ALDH1A1 inh)
COc1ccc2cc(C(=O)N/N=C/c3sc4ccccc4c3O)ccc2c1	VP16 counter inconclusive, RORgamma inh 3.55µM
O=C(NCc1ccc(F)cc1)C1CCC(CNS(=O)(=O)c2ccccc2)CC1 (stereo unspecified)	PLK1 PBD block 26.7µM (no result: ALDH1A1 inh)
CC(C)CN(C(=O)CN(C)C(=O)Cc1c(F)cccc1Cl)c1c(N)n(CC(C)C)c(=O)[nH]c1=O	none (no result: Sfp inh, VP16 counter, RORgamma inh, ALDH1A1 inh)
CC(=O)c1ccc(S(=O)(=O)NCCOc2ccccc2)cc1	none (no result: Sfp inh, VP16 counter, RORgamma inh, ALDH1A1 inh)
COc1ccc(NC(=O)N2CCC3(CC2)CCN(C(=O)c2ccco2)CC3)cc1	none (no result: PLK1 PBD block)
Nc1nc2ccc(C(=O)NCCOC(=O)C3CCCCC3)cc2s1	ALDH1A1 inh 10µM, PLK1 PBD block inconclusive
Cc1ccccc1N1C(=O)c2sc3nc4c(c(=O)n3c2C1=O)CCC4	Sfp inh 22µM, ALDH1A1 inh 28µM, PLK1 PBD block 8.4µM
Cn1cc(-c2nc3cnc(Oc4ccccc4)nc3n(Cc3cccs3)c2=O)c2ccccc21	none (no result: PLK1 PBD block)
COc1ccc(CCNC(=O)C2CCC(CNS(=O)(=O)c3ccccc3)CC2)cc1OC (stereo unspecified)	ALDH1A1 inh 0.631µM (no result: PLK1 PBD block)
O=P(c1ccccc1)(c1ccccc1)c1nc(-c2ccc(Cl)cc2)oc1N1CCOCC1	Sfp inh inconclusive, RORgamma inh inconclusive, ALDH1A1 inh inconclusive, PLK1 PBD block 24µM!
COC1(OC)N=C(N)C2(C#N)C(c3cccc(Oc4ccccc4)c3)C12C#N (stereo unspecified)	ALDH1A1 inh 22µM
